From PubChem BioAssay (NCI)
Values joined by “and” are separate entries in the source; they are usually repeats but may differ in a detail not shown here. Identical values can stand only once. The panel holds about 79,000 compounds, 15% with a hit somewhere; the sample as a whole holds those more often. Where a structure was tested more than once in an assay, its records may differ in their call. Active and inactive are the calls of the source. No stated cut-off is given here; in the data, active means growth inhibition above about 70%; inactive means the rest.

How the values were obtained:
[1] = NCI Yeast Anticancer Drug Screen. Data for the wt1 strain (AID 149);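 further: 0% = growth of vehicle-treated wt1 cultures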; conditions: S. cerevisiae wt1 strain (SPY 50644) growth inhibition, stronger effect = higher value
How it was run: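 wt1 yeast, compound-treated; % growth inhibition vs vehicle control.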

[2] = NCI Yeast Anticancer Drug Screen. Data for the rad50EPP+ strain (AID 151);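 further: 0% = growth of vehicle-treated control cultures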; conditions: S. cerevisiae rad50 mutant strain, stronger effect = higher value
How it was run: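 rad50EPP+ yeast treated with test compounds. Readout: growth vs vehicle control.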

[3] = NCI Yeast Anticancer Drug Screen. Data for the rad50 strain (AID 155);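 further: 0% = growth of vehicle-only cultures of the same strain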; conditions: S. cerevisiae rad50 strain growth inhibition, stronger effect = higher value
How it was run: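 Genetically altered yeast (DNA repair pathway); compound treatment; growth inhibition vs vehicle ctrl.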

[4] = NCI Yeast Anticancer Drug Screen. Data for the mec2-1 strain (AID 157); conditions: S. cerevisiae mec2-1 strain, stronger effect = higher value
How it was run: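 Growth inhibition is read against vehicle-treated controls after compound exposure of the mec2-1 yeast strain, which is defective in DNA damage repair or cell cycle control.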

[5] = NCI Yeast Anticancer Drug Screen. Data for the rad14 strain (AID 159);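 further: 0% = growth of vehicle-treated control cultures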; conditions: S. cerevisiae rad14 strain growth inhibition, stronger effect = higher value
How it was run: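 Test compounds were applied to a repair-deficient yeast strain. Its growth was then compared with that of cultures given vehicle alone, and inhibition was expressed relative to those controls.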

[6] = NCI Yeast Anticancer Drug Screen. Data for the sgs1 mgt1 strain (AID 161);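 further: 0% = growth of cultures given vehicle only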; conditions: S. cerevisiae sgs1 mgt1 strain, stronger effect = higher value
How it was run: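 Percent growth inhibition was derived by comparing compound-exposed mutant yeast with vehicle-exposed cultures. The strain carries alterations in DNA damage repair.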

[7] = NCI Yeast Anticancer Drug Screen. Data for the CLN2oe strain (AID 163);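 further: 0% = growth of vehicle-only control cultures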; conditions: S. cerevisiae CLN2oe strain, stronger effect = higher value
How it was run: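 Compound-treated yeast; growth vs vehicle ctrl = % inhibition. Genetically altered strain (cell-cycle control).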

[8] = NCI Yeast Anticancer Drug Screen. Data for the cln2 rad14 strain (AID 165);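 further: 0% = growth equal to vehicle treated cultures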; conditions: S. cerevisiae cln2 rad14 strain, stronger effect = higher value
How it was run: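 Growth inhibition, relative to vehicle-treated controls, is the read-out. The test organism is a yeast strain with defined genetic alterations, cln2 rad14.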

[9] = NCI Yeast Anticancer Drug Screen. Data for the wt2 strain (AID 169);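 further: 0% = growth of vehicle-treated yeast cultures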; conditions: S. cerevisiae wt2 strain growth inhibition, stronger effect = higher value
How it was run: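 Compound exposure of yeast; growth compared with vehicle controls; inhibition reported.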

[10] = NCI Yeast Anticancer Drug Screen. Data for the mlh1 strain (AID 171);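 further: 0% = growth of vehicle-treated control cultures of the same strain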; conditions: S. cerevisiae mlh1 strain growth inhibition, stronger effect = higher value
How it was run: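 Compounds are applied to a genetically altered yeast strain, and its growth is compared with that of vehicle-treated cultures to give percent inhibition.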

[11] = NCI Yeast Anticancer Drug Screen. Data for the sgs1 strain (AID 173);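 further: 0% = growth of vehicle-only control cultures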; conditions: S. cerevisiae sgs1 mutant, stronger effect = higher value
How it was run: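 Compounds applied to genetically altered yeast; growth compared with vehicle-treated cultures to give % inhibition.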

[12] = NCI Yeast Anticancer Drug Screen. Data for the mlh1 rad18 strain (AID 175); conditions: S. cerevisiae mlh1 rad18 strain growth inhibition, stronger effect = higher value
How it was run: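 Cells of a genetically altered yeast strain, deficient in DNA damage repair, were treated with compound. Their growth was then compared with that of vehicle-treated cultures to give inhibition.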

[13] = NCI Yeast Anticancer Drug Screen. Data for the bub3 strain (AID 167); conditions: S. cerevisiae bub3 mutant strain, stronger effect = higher value
How it was run: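 Yeast carrying a defined mutation is treated with each compound, and growth is compared with that of vehicle-exposed cells to give inhibition.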

[14] = NCI Yeast Anticancer Drug Screen. Data for the rad18 strain (AID 177); conditions: S. cerevisiae rad18 mutant growth inhibition, stronger effect = higher value
How it was run: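 Compounds are applied to a repair-deficient yeast strain, and growth is compared with that of vehicle-treated cultures to give percent inhibition.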

[15] = at 5.0 µM (retest, dose inferred, filed as 0.5)
[16] = at 50.0 µM (retest, dose inferred, filed as 5.0)

Measured: growth inhibition

CN(C)c1ccc(C(c2ccc(Cl)cc2)c2ccc(N(C)C)cc2)cc1
-52% (inactive) and 97% (active): [8]; [15]
inactive: [1]; at 1.2 µM 0% | [1]; at 3.7 µM 53% | [1]; at 11.0 µM 28% | [2]; at 1.2 µM 3% | [2]; at 3.7 µM 10% | [2]; at 11.0 µM 6% | [2]; at 33.0 µM -2% | [2]; at 100.0 µM 14% | [3]; at 1.2 µM 64% | [4]; at 1.2 µM 31% | [7]; at 1.2 µM -14% | [7]; at 3.7 µM 26% | [7]; at 11.0 µM 26% | [9]; at 1.2 µM -2% | [9]; at 3.7 µM 13% | [9]; at 11.0 µM 17% | [10]; at 1.2 µM 9% | [11]; at 1.2 µM 24%
active: [1]; at 33.0 µM 73% | [1]; at 100.0 µM 86% | [3]; at 3.7 µM 97% | [3]; [15] 91% and 98% | [3]; at 11.0 µM 96% | [3]; at 33.0 µM 89% | [3]; [16] 94% and 99% | [3]; at 50.0 µM 95.7% and 94.5% | [3]; at 100.0 µM 79% | [4]; at 3.7 µM 98% | [4]; [15] 90% and 99% | [4]; at 11.0 µM 97% | [4]; at 33.0 µM 93% | [4]; [16] 93% and 100% | [4]; at 50.0 µM 95% and 94.3% | [4]; at 100.0 µM 86% | [5]; at 1.2 µM 82% | [5]; at 3.7 µM 98% | [5]; at 11.0 µM 98% | [5]; at 33.0 µM 94% | [5]; at 100.0 µM 84% | [6]; [15] 98% | [6]; [16] 94% and 99% | [6]; at 50.0 µM 94.1% and 95.3% | [7]; at 33.0 µM 87% | [7]; at 100.0 µM 78% | [8]; [16] 74% and 99% | [8]; at 50.0 µM 77.9% and 89.7% | [9]; at 33.0 µM 86% | [9]; at 100.0 µM 85% | [10]; at 3.7 µM 87% | [10]; at 11.0 µM 73% | [10]; at 33.0 µM 92% | [10]; at 100.0 µM 86% | [11]; at 3.7 µM 91% | [11]; at 11.0 µM 83% | [11]; at 33.0 µM 93% | [11]; at 100.0 µM 85% | [12]; [15] 96% and 98% | [12]; [16] 90% and 99% | [12]; at 50.0 µM 93.4% and 92.8%

Cc1[nH]nc(C(F)(F)F)c1N=NN(C)C
active: [1]; at 33.0 µM 99% | [1]; at 100.0 µM 99% | [2]; at 11.0 µM 73% | [2]; at 33.0 µM 96% | [2]; at 100.0 µM 98% | [3]; [15] 91% | [3]; at 11.0 µM 87% | [3]; at 33.0 µM 99% | [3]; [16] 97% | [3]; at 50.0 µM 99.3% | [3]; at 100.0 µM 98% | [4]; [15] 96% | [4]; at 33.0 µM 99% | [4]; [16] 99% | [4]; at 50.0 µM 99.7% | [4]; at 100.0 µM 98% | [5]; at 33.0 µM 99% | [5]; at 100.0 µM 99% | [6]; [15] 78% | [6]; [16] 98% | [7]; at 33.0 µM 99% | [7]; at 100.0 µM 99% | [8]; [15] 81% | [8]; [16] 99% | [8]; at 50.0 µM 99.1% | [13]; at 33.0 µM 98% | [13]; [16] 98% | [13]; at 50.0 µM 99.5% | [13]; at 100.0 µM 98% | [9]; at 33.0 µM 99% | [9]; at 100.0 µM 99% | [10]; at 33.0 µM 99% | [10]; at 100.0 µM 99% | [11]; at 11.0 µM 75% | [11]; at 33.0 µM 99% | [11]; at 100.0 µM 99% | [12]; [16] 98% | [12]; at 50.0 µM 91.1% | [14]; at 11.0 µM 79% | [14]; at 33.0 µM 99% | [14]; at 100.0 µM 99%
inactive: [1]; at 1.2 µM -4% | [1]; at 3.7 µM 37% | [1]; at 11.0 µM 46% | [2]; at 1.2 µM 3% | [2]; at 3.7 µM 35% | [3]; at 1.2 µM 10% | [3]; at 3.7 µM 51% | [4]; at 1.2 µM 2% | [4]; at 3.7 µM 32% | [4]; at 11.0 µM 61% | [5]; at 1.2 µM 2% | [5]; at 3.7 µM 10% | [5]; at 11.0 µM 54% | [6]; at 50.0 µM 45% | [7]; at 1.2 µM -1% | [7]; at 3.7 µM 8% | [7]; at 11.0 µM 51% | [13]; at 1.2 µM -10% | [13]; at 3.7 µM -8% | [13]; [15] 30% | [13]; at 11.0 µM 45% | [9]; at 1.2 µM -1% | [9]; at 3.7 µM 49% | [9]; at 11.0 µM 51% | [10]; at 1.2 µM 4% | [10]; at 3.7 µM 48% | [10]; at 11.0 µM 52% | [11]; at 1.2 µM 12% | [11]; at 3.7 µM 48% | [12]; [15] 25% | [14]; at 1.2 µM 10% | [14]; at 3.7 µM 47%
